Screening results (PubChem BioAssay)
PG9 binder: small molecules binding HIV-1 gp120 antibody PG9. TR-FRET gp120-PG9 antibody binding. 360,000 compounds, 0.43% hits. AID 624416. inhibition, % at 6.7 µM; in the data active = inhibition above about 8.5%
LEDGF integ inh: blocks HIV-1 LEDGF/p75-dependent DNA integration; TR-FRET IN-LEDGF/p75 DNA integration, Eu/Cy5; inhibition, % at 3.7 µM; 370,000 compounds, 0.64% hits; AID 743269;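 active = inhibition above the screen-wide mean plus 3 SD, cut at about 13% in these data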;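 also: signal is the Cy5 over europium emission ratio at 671 and 618 nm; 0% = plate median of compound wells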
UHRF1 binding: UHRF1 methyl-DNA binding inhibition. UHRF1 binding to methylated oligo, TR-FRET. 370,000 compounds, 0.75% hits. inhibition, % at 4.4 µM. Q96T88; in the data active = inhibition above about 21%;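 also: UHRF1 SRA domain binding a hemimethylated CpG hairpin DNA probe; 0% = median of test compound wells and 100% = reference inhibitor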
Target sequence (Q96T88 whole entry, looked up, the tested form may be a part): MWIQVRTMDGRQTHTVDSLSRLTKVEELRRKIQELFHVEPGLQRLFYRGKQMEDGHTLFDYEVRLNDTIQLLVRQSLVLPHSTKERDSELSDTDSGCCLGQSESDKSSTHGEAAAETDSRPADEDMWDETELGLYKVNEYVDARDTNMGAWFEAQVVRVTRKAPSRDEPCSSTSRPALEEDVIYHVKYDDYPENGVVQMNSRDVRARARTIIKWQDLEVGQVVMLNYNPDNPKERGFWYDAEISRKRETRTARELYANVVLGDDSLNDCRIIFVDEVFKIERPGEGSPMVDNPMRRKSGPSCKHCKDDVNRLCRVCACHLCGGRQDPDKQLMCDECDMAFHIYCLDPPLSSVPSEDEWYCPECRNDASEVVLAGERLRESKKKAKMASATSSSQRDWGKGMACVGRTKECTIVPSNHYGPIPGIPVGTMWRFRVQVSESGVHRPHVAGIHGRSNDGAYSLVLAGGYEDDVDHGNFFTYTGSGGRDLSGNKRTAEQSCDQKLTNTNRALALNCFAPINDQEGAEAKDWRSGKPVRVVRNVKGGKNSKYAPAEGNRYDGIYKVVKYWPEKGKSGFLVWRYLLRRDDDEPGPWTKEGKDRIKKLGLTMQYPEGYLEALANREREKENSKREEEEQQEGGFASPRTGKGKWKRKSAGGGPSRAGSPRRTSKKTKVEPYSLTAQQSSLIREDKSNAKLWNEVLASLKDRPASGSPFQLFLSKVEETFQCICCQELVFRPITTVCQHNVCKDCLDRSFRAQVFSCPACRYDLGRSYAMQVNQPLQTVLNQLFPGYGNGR
rCAG RNA binder: r(CAG) repeat RNA binding. TO-PRO-1 dye displacement fluorescence. 370,000 compounds, 1.3% hits. inhibition, % at 3 µM;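 active = inhibition above the plate cutoff, the mean of all test compounds on that plate plus 3 SD, cut at about 35% in these data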;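 also: 0% = DMSO alone and 100% = 100 µM mitoxantrone as full dye displacement; higher means more dye released from RNA so lower well fluorescence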
MBD2 inh: MBD2-methylated oligo binding inhibition. Q9UBB5. TR-FRET, MBD2 binding to methylated oligonucleotide. inhibition, % at 4.4 µM. 370,000 compounds, 0.31% hits. AID 686964; in the data active = inhibition above about 13%
DNMT1 inh: DNMT1 (human) enzyme inhibition; inhibition (reported as % activation of signal), % at 10 µM; P26358; AID 588458; 360,000 compounds, 0.83% hits; DNMT1 molecular beacon, Hinp1I cleavage, fluorescence; in the data active = inhibition above about 50%
* = called active by the depositor; i = inactive; / = not tested or not shown; + = active, no number. The list is not random: actives were taken first. Their share in the collection is about 3.5%.

SMILES | PG9 binder | LEDGF integ inh | UHRF1 binding | rCAG RNA binder | MBD2 inh | DNMT1 inh
COC(=O)C1CN(Cc2ccccc2)CCS(=O)(=O)N1Cc1ccc(Cl)cc1 (stereo not given) | / | -2 | 0 | 2 | 0 | /
CC1(c2nnnn2-c2ccc3c(c2)OCCO3)CCC(=O)N1CC1CCCCC1 (stereo not given) | 0 | 3 | 0 | 2 | -2 | /
COc1ccc(-c2c(Cc3ccccc3)nc(NC(=O)c3ccccc3)n2C)cc1 | / | 13 | 0 | 6 | 3 | /
CCCCCCCCN1C(=O)[C@H](CC(=O)N2CCN(C(=O)c3ccco3)CC2)C[C@@]2(C(=O)OC)CCCCC=C12 | 0 | -1 | -1 | 7 | -9 | /
O=C(Nc1cccc(C(F)(F)F)c1)c1ccc2sc([C@H]3C[C@H](O)[C@@H](CO)O3)nc2c1 | 4 | 4 | 9 | 3 | 6 | 2
CCCCCCCCN1C(=O)[C@H](CC(=O)NCCCOCCCC)C[C@@]2(C(=O)OCC)CCCC=C12 | 1 | -2 | -2 | 6 | 3 | /
CCCc1nc2c3ccccc3ccn2c1Cc1cccc(F)c1 | 1 | 4 | 21* | 4 | 4 | 1
Cc1cccc(S(=O)(=O)Nc2ccc(-c3ccc4nncn4n3)cc2)c1 | 1 | -2 | -3 | 5 | -2 | 0
O=C(O)CCN1C(=O)/C(=C2\C(=O)N(Cc3ccccc3Cl)c3ccccc32)SC1=S | -2 | -8 | -2 | 3 | 2 | 89*
Cc1ccc(N2NC(=O)/C(=C/c3ccc(-c4ccc(Cl)c(C(=O)O)c4)o3)C2=O)cc1C | 1 | -2 | 4 | 8 | -2 | 13
C/C(=N\Nc1cc(-c2ccccc2)nc(-c2ccc(Br)cc2)n1)c1cccc(N)c1 | -2 | 1 | 3 | 43* | 2 | -18
Cc1ccc(S(=O)(=O)N2CCCCC2)c2nsnc12 | 0 | 2 | 24* | 0 | 9 | 2
CC(C)C(=O)Nc1nnc(SCC(=O)NC2CCCC2)s1 | 0 | 0 | 93* | 2 | 4 | 3
Cc1ccc(CNC(=O)C2CCN(S(=O)(=O)c3c(C)noc3/C=C/N(C)C)CC2)cc1 | -2 | 8 | -3 | 21 | -2 | -1
COc1ccc(CCC(=O)Nc2ccc(N3CCOCC3)cc2)cc1 | -2 | 4 | 31* | 4 | 13 | 2
Cc1ccc(C2=N/C(=C\c3coc4ccccc4c3=O)C(=O)O2)cc1 | 0 | 40* | 4 | 14 | -2 | /
COc1ccc(NC(=O)CSc2nnc(-c3cccs3)o2)cc1Cl | / | -4 | -1 | 4 | 0 | /
COC(=O)c1ccc(/C=C/c2c(-c3ccsc3)sc3ccccc23)cc1 | 0 | 2 | 23* | 13 | -1 | -8
O=C(CCNC(=O)c1ccc([N+](=O)[O-])cc1)NCc1ccco1 | -2 | 4 | 3 | 3 | -8 | 6
CC(C)C[C@@H](CNCC(=O)[C@H](CC(=O)O)NC(=O)c1[nH]cnc1C(=O)N[C@H](CN)CC(C)C)NC(=O)c1nc[nH]c1C(=O)N[C@@H](C)C(=O)O | 0 | -2 | 22* | 2 | 12 | 7
O=C(/C(=C(\[O-])c1ccccc1)[n+]1ccc2ccccc2c1)c1ccc(Cl)cc1 | -3 | 0 | 25* | 8 | 2 | -20
CCOc1cc(N2CCOCC2)c(OCC)cc1NC(=O)c1nn(CC)c(=O)c2ccccc12 | -2 | 2 | 4 | 4 | 2 | -9
COC(=O)[C@]12C[C@H](CC(=O)NCc3ccc(C)o3)C(=O)N(Cc3cccc4ccccc34)C1=C[C@H](C(C)(C)C)O[C@@H]2C | / | 2 | -1 | 5 | -2 | /
COc1ccc(C(=O)NNC(=O)CCCCC(=O)NNC(=O)c2ccc(OC)cc2)cc1 | 0 | 4 | 22* | 2 | 8 | 8
C[C@H](CO)N1C[C@H](C)[C@H](CN(C)C(=O)OCc2ccccc2)OCc2cnnn2CCCC1=O | 1 | -3 | 24* | -1 | 4 | 5
SMILES | PG9 binder | LEDGF integ inh | UHRF1 binding | rCAG RNA binder | MBD2 inh | DNMT1 inh
CSc1nc(-c2ccc(Cl)cc2Cl)[nH]c(=O)c1C#N | 0 | 5 | 1 | 43* | 0 | -2
N#Cc1c(-c2ccco2)ccn(Cc2cccc(F)c2)c1=O | -1 | 5 | 23* | 0 | 8 | -1
O=C(O)c1ccc(COc2ccc3ccccc3c2/C=C2/NC(=O)N(c3ccccc3)C2=O)cc1 | -1 | 2 | -2 | 74* | -3 | -1
CN1CCc2cc3c(c4c2[C@H]1[C@H](O)c1ccccc1-4)OCO3 | -2 | 9 | 35* | -2 | 66* | 70*
COc1ccc(C)c2sc(N3CCCC3)nc12 | 1 | 1 | 25* | -4 | -4 | 0
Cc1ccc(Cc2c(-c3ccccc3)nc3ccc(Br)cn23)cc1 | 1 | 1 | 22* | 27 | 7 | 11
Brc1ccc(C2Nc3cccc4cccc(c34)N2)s1 | -2 | 3 | -2 | 11 | 4 | 55*
Cc1cc(F)ccc1S(=O)(=O)Nc1nc2ccccc2nc1Cl | 2 | -2 | -3 | 4 | -4 | 1
COc1ccc2cc(/C=C3\SC(=S)NC3=O)c(N3CCOCC3)nc2c1 | 1 | 1 | 0 | 65* | -10 | -4
Cc1sc2nc(COC(=O)c3c(F)cccc3F)[nH]c(=O)c2c1C | 2 | -1 | 38* | -2 | 4 | 0
NC1=NC[C@@H](CC2CCCCC2)N1CCc1cc(C(F)(F)F)cc(C(F)(F)F)c1 | / | / | / | / | / | 62*
CC(C)C[C@@H]1COc2cc(NC3CC3)ccc2S(=O)(=O)N1 | 1 | 4 | 21* | -1 | 10 | /
COc1ccc(/C=C2\N=C(c3ccc(C)cc3)OC2=O)cc1 | 0 | -4 | 0 | 2 | -2 | 5
CCCC(C)c1nnc(NC(=O)c2cc(C(=O)OC)cc([N+](=O)[O-])c2)s1 (stereo not given) | 1 | 3 | -1 | 50* | 1 | 3
COC(=O)[C@]12C[C@H](CC(=O)NCc3ccc(C)o3)C(=O)N(Cc3ccccc3)C1=C[C@H](C(C)(C)C)O[C@@H]2C | 1 | 5 | 1 | 4 | -6 | /
C#CC(=O)CC1(CN(Cc2ccccc2)C(=O)OC(C)(C)C)CCCCC1 | 0 | 5 | 4 | 1 | 2 | 54*
NC(=O)C1CCN(c2ncc(Br)s2)CC1 | / | -3 | -2 | / | 1 | /
COc1ccc(CNC(=O)c2cc(S(=O)(=O)N3CCCCC3)ccc2N2CCOCC2)cc1OC | 0 | -3 | 30* | 1 | 1 | 2
Cc1cc(C)cc(NC(=O)Cn2c(-c3ccccc3Cl)nc3ccccc32)c1 | -1 | -1 | 22* | 2 | 4 | -11
CC(=O)c1c(O)c(C)c(O)c2c1OC1=Cc3c(c(C)nn3C)C(=O)C12C (stereo not given) | 1 | -2 | 0 | 6 | 0 | 6
CCC(C)n1c(-c2cccc(S(=O)(=O)N(CC)CC)c2)n[nH]c1=S (stereo not given) | 0 | -3 | 1 | 2 | -3 | 1
CCCCS(=O)(=O)N1CCC(C(=O)Oc2ccccc2OC)CC1 | 0 | 2 | 2 | -7 | 4 | -1
CS(=O)(=O)N(CC(=O)NC1CCCCCC1)Cc1ccc(Cl)cc1 | -1 | -3 | 49* | -5 | -1 | -5
